# In the library only some 1.7% were active in any assay of this set; here they are far more common.
# PME-1 inh = PME-1 inhibitors via competitive probe labeling, primary screen, biochemical, fluorescence polarization, FP-Rh probe, HTS; Protein phosphatase methylesterase 1 (Homo sapiens), Q9Y570; recombinant PME-1; inhibition, % at 5.9 µM; 0.53% of 320,000 active; AID 2130, 2009;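 active means inhibition above the campaign mean of all compounds plus 3 SD, cut at about 26% in these data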;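 further: competitive labeling of PME-1 active site by serine hydrolase directed probe; 0% = PME-1 with DMSO and 100% = wells lacking PME-1 enzyme; inhibitors block probe labeling so polarization falls and inhibition rises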
# Target sequence (Q9Y570 whole entry, looked up): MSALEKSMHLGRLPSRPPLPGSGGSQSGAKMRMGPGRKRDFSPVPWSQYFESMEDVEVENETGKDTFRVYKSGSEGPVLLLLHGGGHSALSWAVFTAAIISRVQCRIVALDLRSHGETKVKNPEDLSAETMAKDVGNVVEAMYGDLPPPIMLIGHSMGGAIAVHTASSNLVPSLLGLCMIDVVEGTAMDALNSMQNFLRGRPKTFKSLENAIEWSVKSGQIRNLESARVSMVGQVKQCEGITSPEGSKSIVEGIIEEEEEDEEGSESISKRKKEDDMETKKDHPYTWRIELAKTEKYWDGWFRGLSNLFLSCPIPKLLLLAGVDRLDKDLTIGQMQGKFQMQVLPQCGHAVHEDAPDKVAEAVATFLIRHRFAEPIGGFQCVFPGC
# GSTO1 counter = inhibitors of recombinant GSTO1, primary screen, counter-screen for RBBP9 inhibitor project, biochemical, fluorescence polarization; 1.1% of 300,000 active; inhibition, % at 5.96 µM; activity-based probe fluorescence polarization;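 active means inhibition above the campaign mean inhibition plus 3 SD, cut at about 35% in these data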;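 further: 0% = GSTO1-1 with DMSO and 100% = wells lacking GSTO1-1 enzyme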
# LYPLA1 inh = LYPLA1 inhibitors, primary screen, counter-screen for PME1 inhibitor project, biochemical, fluorescence polarization, FP-Rh probe ABPP; Acyl-protein thioesterase 1 (Homo sapiens), O75608; recombinant LYPLA1; inhibition, % at 5.9 µM; 0.16% of 320,000 active; AID 2174, 2009;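 active means inhibition above the mean of all tested compounds plus 3 SD, set per campaign, cut at about 14% in these data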;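 further: inhibitors block serine hydrolase probe labeling of LYPLA1 so polarization falls; 0% = enzyme with DMSO and 100% = wells lacking LYPLA1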
# Target sequence (O75608 whole entry, looked up): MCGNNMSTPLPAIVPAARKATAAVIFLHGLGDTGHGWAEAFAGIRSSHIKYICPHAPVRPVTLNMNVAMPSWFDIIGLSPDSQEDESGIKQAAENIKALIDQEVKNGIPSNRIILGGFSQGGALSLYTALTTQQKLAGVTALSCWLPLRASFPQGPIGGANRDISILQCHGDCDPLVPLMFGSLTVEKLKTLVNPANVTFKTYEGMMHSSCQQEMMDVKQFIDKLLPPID
# Fam108B inh = mouse Fam108B serine hydrolase inhibitors, primary screen, counter-screen for RBBP9 inhibitor project, biochemical, fluorescence polarization; recombinant Fam108B, FP-Rh probe fluorescence polarization; inhibition, % at 9.51 µM; 0.33% of 300,000 active;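 active means inhibition above the screen mean inhibition plus 3 SD, computed separately per campaign, cut at about 18% in these data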;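 further: inhibitors lower polarization as less probe binds the enzyme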
# PAD4 inh = human PAD4 inhibitors, primary screen, biochemical, fluorescence polarization, 1536-well format | Protein-arginine deiminase type-4 (Homo sapiens), Q9UM07 | recombinant PAD4, RCA probe fluorescence polarization | inhibition, % at 6.36 µM | 0.41% of 330,000 active | AID 485272, 2010;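 active means percent inhibition above a cutoff equal to the mean of all tested compounds plus 3 SD, cut at about 15% in these data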;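 further: 0% = PAD4 with RCA probe and DMSO and 100% = probe without PAD4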
# LYPLA2 counter = LYPLA2 inhibitors, primary screen, counter-screen for PME1 inhibitor project, biochemical, fluorescence polarization, FP-Rh probe ABPP | Acyl-protein thioesterase 2 (Homo sapiens), O95372 | recombinant LYPLA2 | inhibition, % at 5.9 µM | 0.38% of 320,000 active;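 active means inhibition above the screen-wide mean plus 3 SD, limit set per campaign, cut at about 26% in these data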;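 further: 0% = LYPLA2 with DMSO and 100% = wells lacking LYPLA2 enzyme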
# GSTO1 inh conf = GSTO1 inhibitor hit confirmation, counter-screen for RBBP9 inhibitor project, biochemical, fluorescence polarization, triplicate. shares compounds with GSTO1 counter. recombinant GSTO1, probe fluorescence polarization. inhibition, % at 5.96 µM. 54% of 2,400 active. AID 2176, 2009;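 active means inhibition above the primary screen's cutoff, its mean inhibition plus 3 SD, cut at about 35% in these data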;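 further: loss of polarization as inhibitors block binding of rhodamine sulfonate ester activity probe; 0% = GSTO1 with DMSO and 100% = wells lacking GSTO1 enzyme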
# GSTO1 recomb ABPP = inhibitors of purified human GSTO1, late-stage follow-up, biochemical, gel ABPP, SE-Rh probe, percent inhibition | shares compounds with GSTO1 counter | recombinant GSTO1, gel ABPP SE-Rh probe fluorescence | inhibition, % at 1 µM | 30% of 130 active | AID 463110, 2010;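 active means inhibition of the enzyme GSTO1 above about 75%, limit read from the data; inactive means inhibition below that limit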
# * hit, by the source's call; x = no result shown.
SMILES,PME-1 inh,GSTO1 counter,LYPLA1 inh,Fam108B inh,PAD4 inh,LYPLA2 counter,GSTO1 inh conf,others
Cc1ccccc1NC(=O)Cc1nc(CCl)cs1,-6,93*,-3,2,-1,-1,95*,GSTO1 recomb ABPP=74
COc1ccc(CC2=CC(=O)c3ccccc3C2=O)cc1,12,67*,-3,10,-10,0,15,
O=C1C=C(O)c2c(O)cccc2C1=O,7,38*,1,6,2,12,32,
Oc1c(Br)cc(Cl)cc1C=Nc1ccc(N2CCOCC2)cc1,0,21,-2,1,14,0,x,
O=C1C(NS(=O)(=O)c2cccs2)=C(N2CCN(c3cccc(Cl)c3)CC2)C(=O)c2ccccc21,3,50*,3,10,-12,16,14,
CCn1cc(NC(=O)CCl)c(C)n1,5,72*,-2,-5,0,-2,81*,
CCN1CCN(C2=C(NS(=O)(=O)c3ccccc3)C(=O)c3ccccc3C2=O)CC1,3,49*,-1,1,-12,-4,38*,
CC(C)CC(NC(=O)c1cccs1)c1nnc(SCc2ccc(Cl)c(Cl)c2)n1C (centres undefined),3,5,0,-3,-3,0,x,
COc1cc(C(C)=O)ccc1O,1,3,1,0,5,2,x,
Cc1cccc(-n2nnnc2SCc2csc(-c3ccccc3)n2)c1,-6,-1,-4,1,-3,-8,x,
Cc1cccc(N2CCN(C(=O)Cc3ccc(-n4c(=O)[nH]c5ccsc5c4=O)cc3)CC2C)c1 (centres undefined),1,1,-1,2,-2,11,x,
CCN(C(=O)COc1ccc(C)nc1[N+](=O)[O-])C1CCS(=O)(=O)C1 (centres undefined),-2,4,2,2,0,-1,x,
CCCCn1c(N)c(N(CCOC)C(=O)C(C)N2C(=O)c3ccccc3C2=O)c(=O)[nH]c1=O (centres undefined),5,67*,-2,1,1,-3,9,
CCCCSc1nnc(CNC(=O)C23CC4CC(CC(C4)C2)C3)n1Cc1ccccc1,-3,0,1,0,-1,-1,x,
O=C(O)c1ccc(N=Nc2c(O)ccc3ncccc23)cc1,-10,60*,-4,17,-8,-1,41*,
C=CCSC1=N/C(=C\C=C\c2ccco2)C(=O)S1,2,45*,3,16,-1,4,19,
Cc1cccc(C(=O)NC2C(=O)NNC2c2ccc(Cl)cc2)c1 (centres undefined),-2,44*,-2,-2,-2,1,5,
CC1(c2ccc([N+](=O)[O-])cc2)NC(=O)N(CC(=O)Nc2cccnc2Cl)C1=O (centres undefined),5,-3,1,4,5,3,x,
Cc1cnc(C(=O)OCc2ccc(C#N)cc2)cn1,1,5,4,-4,5,4,x,
CCN(CC(=O)NC(C)(C)C)C(=O)CCl,-8,67*,1,3,-3,5,86*,GSTO1 recomb ABPP=11
COc1ccccc1-c1nnc(SCC(=O)c2c(N)n(C3CC3)c(=O)[nH]c2=O)o1,5,x,-5,x,-1,5,x,
N#CC(=C=[N-])c1nc2ccccc2nc1-[n+]1ccccc1,0,64*,1,3,-4,6,37*,
Cc1cc(C(=O)O)ccc1-n1c(C)cc(C=C2C(=O)c3ccccc3C2=O)c1C,2,-135,1,-2,-6,-4,x,
O=C(NCCCN1CCN(c2cccc(Cl)c2)CC1)c1ccc(N2CCCC2=O)cc1,-5,5,-1,-3,-5,5,x,
COc1ccc(N2CCN(c3oc(-c4ccco4)nc3C#N)CC2)cc1,-1,3,10,-1,3,22,x,
SMILES,PME-1 inh,GSTO1 counter,LYPLA1 inh,Fam108B inh,PAD4 inh,LYPLA2 counter,GSTO1 inh conf,others
Cc1cccc(CCNS(=O)(=O)c2ccc3c(c2)oc(=O)n3C)c1,3,55*,1,-4,9,-4,58*,
CC(/C=C1\SC(=S)N(NS(=O)(=O)c2ccccc2)C1=O)=C\c1ccccc1,0,40*,-1,3,0,-3,32,
CN(C)S(=O)(=O)n1cnc(C(CCO)c2ncn(S(=O)(=O)N(C)C)c2CCCO)c1 (centres undefined),-1,x,0,x,0,1,x,
O=C(O)c1cccc(Nc2c3ccccc3nc3ccccc23)c1,-7,-2,-1,4,-9,-1,x,
Oc1c(CN2CCN(c3ccccc3)CC2)cc(Br)c2cccnc12,-5,38*,-2,7,-4,-1,4,
COc1cc(/C=N\NC(=O)c2ccc(Cl)cc2)ccc1Oc1ccc([N+](=O)[O-])cn1,-5,-8,-7,-4,3,11,x,
CCn1c(=O)oc2cc(NC(=O)CCl)ccc21,2,88*,-4,0,0,-7,92*,
COC(=O)C1Cc2ccccc2CN1C(=O)CCl (centres undefined),7,90*,1,-6,-5,0,99*,
Cc1ccc(-n2ncc3c2CCCC3NC(=O)c2csnn2)cc1C (centres undefined),-2,9,0,-2,4,9,x,
NS(=O)(=O)c1ccc(Sc2nc3ccccc3s2)c([N+](=O)[O-])c1,-6,-1,0,1,4,3,x,
Cc1c(NS(=O)(=O)c2cc(C(=O)NCc3cccnc3)ccc2Cl)c(=O)n(-c2ccccc2)n1C,x,x,x,x,6,x,x,
CC(NC(=O)COC(=O)c1nc(Cl)ccc1Cl)c1ccccc1 (centres undefined),x,x,x,x,-2,x,x,
O=c1c(-c2ccc([N+](=O)[O-])cc2)coc2c(O)c(O)ccc12,-7,53*,-9,1,3,3,25,
O=C1C(=O)c2ccccc2C(O)=C1CCCCl,6,68*,2,4,3,7,73*,
CCCCC1=CC2=CC(=O)C(C)(OC(=O)c3ccco3)C(=O)C2=CO1 (centres undefined),3,21,2,3,0,-2,x,
Cc1c(O)cc2c(c1O)C(=O)CC(c1ccc(O)cc1)O2 (centres undefined),-1,51*,-5,2,-1,2,10,

# Source: PubChem
